# Cycloheximide cs – affects cycloheximide protein synthesis inhibition readout, counter-screen; 300,000 compounds, 12% hits; AID 2314; cell reporter, cycloheximide protein synthesis inhibition counterscreen; max response, %; in the data active = max response mostly above about 13%, no sharp cut-off; inactive = mostly below about 14%; also: read at 38.3 µM for the half of the compounds with a filed dose; 0% is about no effect
# NS1 function inh – blocks influenza NS1 protein function. Potency, µM (top dose mostly 46.1 µM), for inactives: top-dose activity, positive = more growth. 270,000 compounds, 0.4% hits. AID 2326; calls by dose curve; also: potency is read from the fitted curve at half-maximal effect; actives are rising curves; nearly all actives have a fitted effect of over 50% in size
#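 Read-out: OD600 growth recovery of NS1-expressing budding yeast. Cells grown overnight at 30C in -URA glucose medium, washed, resuspended and diluted 1:100 in 2% galactose assay medium, pH 6.0. Same strain lacking NS1 served as positive control.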
# Pf growth 96h – P. falciparum growth inhibition at 96 hours | Potency, µM (doses to about 28.7 µM), without a hit: top-dose activity change, negative = inhibition, most hits filed as inhibitors | P. falciparum luciferase reporter growth, 96 h | AID 504834 | 320,000 compounds, 6.9% hits; also: potency is read from the fitted curve at half-maximal effect; % is scaled to controls: 0 for no effect and ±100 for the full control effect
#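 P. falciparum expressing integrated firefly luciferase grown in erythrocytes (2% hematocrit, 0.05% parasitemia final) with compounds for 96 hours at 37 C, 5% CO2. Growth inhibition read as loss of luminescence after adding luciferase detection reagent.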
# FBPA Giardia inh – inhibitors of Giardia lamblia fructose-1,6-bisphosphate aldolase. purified Giardia FBPA. A8B2U2. 290,000 compounds, 0.71% hits. Potency, µM (titrated, usually from 59.6 µM), without a hit: at the top dose activity, negative = inhibition, most hits filed as inhibitors. AID 2451; also: potency is read from the fitted curve at half-maximal effect; % is scaled to controls: 0 for no effect and ±100 for the full control effect; nearly all actives have a fitted effect of over 55% in size
# Target sequence (A8B2U2 whole entry, looked up): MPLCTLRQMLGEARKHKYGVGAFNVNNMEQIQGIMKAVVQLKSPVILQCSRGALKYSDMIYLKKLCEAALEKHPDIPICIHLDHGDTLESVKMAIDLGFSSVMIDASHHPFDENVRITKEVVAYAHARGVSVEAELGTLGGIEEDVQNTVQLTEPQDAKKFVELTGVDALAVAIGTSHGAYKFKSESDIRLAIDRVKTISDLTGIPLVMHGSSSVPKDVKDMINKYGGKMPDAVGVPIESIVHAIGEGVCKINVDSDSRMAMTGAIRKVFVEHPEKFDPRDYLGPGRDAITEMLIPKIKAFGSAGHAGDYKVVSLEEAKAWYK
#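 40 nM FBPA preincubated 10 min at RT with compound (up to 57.5 uM final), then substrate plus GAPDH/TPI/NAD/arsenate coupling and diaphorase/resazurin added. Fluorescence read after 20 min at RT, 525/598 nm.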
# Pf growth 48h – inhibits P. falciparum growth in the first generation, 48 h; P. falciparum luciferase growth in erythrocytes, 48 h; Potency, µM (doses to about 28.7 µM), for the others: at the top dose activity change, negative = inhibition, most hits filed as inhibitors; 310,000 compounds, 5.9% hits; also: potency is read from the fitted curve at half-maximal effect; % is scaled to controls: 0 for no effect and ±100 for the full control effect
#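 Luminescence readout; reporter = integrated firefly luciferase in P. falciparum. RBC culture at 2% hematocrit, 0.1% parasitemia final, 37 C/5% CO2; decreased signal taken as growth inhibition.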
# Shiga inhibitor – inhibitors of Shiga toxin in Vero cells | Vero cells, Shiga toxin protein synthesis inhibition reporter | inhibition, % at 38.7 µM | 290,000 compounds, 9.2% hits | AID 2315; in the data active = inhibition mostly above about 28%, no sharp cut-off; inactive = mostly below about 43%; also: 0% is about no effect
# The depositor's hits bear a star; ? = inconclusive; . = no result given; + = active, no number; [ ] = dose if it differs, or a comment. An excerpt weighted towards active compounds, which were near 21% of everything screened. Unless noted, calls follow the shape of the dose curve; as a rule, active = well fitted curve in the direction sought with a large enough effect; inconclusive = small, poorly fitted or top-dose-only effect, or another doubt; inactive = no such curve, though single readings can be large; an effect the other way counts as inactive or inconclusive.
SMILES,Cycloheximide cs,NS1 function inh,Pf growth 96h,FBPA Giardia inh,Pf growth 48h,Shiga inhibitor
CC(C)C(c1nnnn1C1CCCC1)N1c2ccccc2CC1C (stereo not given),-1,-13%,?,-3%,3.7µM*,2
CC12CCC(C(=Nc3ccc(N=C4C(=O)C5(C)CCC4C5(C)C)cc3)C1=O)C2(C)C,1,0%,70%,-12%,57%,-4
Cc1ccccc1-c1ccc(C(=O)Nc2cccc(F)c2)o1,47*,-107%,-61%,-17%,-16%,50*
O=C(Nc1nc(-c2cccs2)cs1)c1ccc(S(=O)(=O)N2CCCC2)cc1,-6,-2%,-12%,-4%,?,3
CC(=O)Oc1cccc(N2C(=O)C3C4C=CC(C4=C(C)C)C3C2=O)c1 (stereo not given),10,-101%,-6%,2%,10%,18
COc1ccc(C)cc1S(=O)(=O)N(CC(=O)NC1CCCC1)c1ccc(F)cc1,-1,-1%,9.3µM*,.,41%,-3
COc1ccc2[nH]c3c(=O)n(/N=C/c4ccc(OC)c(CN5CCCC5)c4)c(C)nc3c2c1,-3,8%,?,-14%,?,-6
CCCCNCc1nc2ccccc2c(=O)[nH]1,11,.,28%,-23%,-6%,-10
Cc1ccc(CCNS(=O)(=O)c2cc3c(cc2Cl)NC(=O)CO3)cc1,-1,7%,?,-7%,20%,-3
CN(C(=S)Nc1ccc(Oc2ccccc2)cc1)c1ccc(O)cc1,15,19%,-16%,1.4µM*,-10%,17
CC(C)Oc1ccc(S(=O)(=O)N2CCCCC2)cc1NC(=O)C1CSC2(C)CCC(=O)N12 (stereo not given),.,.,?,.,12µM*,.
COc1ccccc1-c1cc(C(F)(F)F)c(C#N)c(=O)[nH]1,-5,-5%,-41%[1.15 µM],17%,-25%,7
CNC(=O)[C@@]1(C)C=C[C@@H](Cc2ccccc2)N1C(=O)OC,22*,-5%,-23%,-1%,32%,50
O=C(Oc1cccc(OC(=O)c2ccco2)c1)c1ccco1,-1,-17%,15µM*,10%,-23%,-2
COc1ccc(CCNC(=O)CCCc2ccccc2)cc1OC,-4,-4%,-16%,5%,.,6
N/C(=N\OC(=O)Cc1cccs1)c1ccc(Cl)cc1,31*,7%,53%,-1%,37%,41*
C=C1C=C(Br)C2(OCCCO2)[C@H]2OC12 (stereo not given in full),.,.,.,0%[12.9 µM],.,.
Cc1ccccc1C(=O)NC1CCCCCCC1,34*,0%,153%,11%,162%,39*
CC(=O)c1cccc(Nc2nc(-c3sc(N)nc3C)cs2)c1,20*,23%,17µM*,?,?,42
C=CC[C@@](C(C)=O)(C(=O)OC)C(NC(=O)OC)c1ccccc1 (stereo not given in full),.,.,.,0%,.,.
CC(=O)c1cccc(NC(=O)CC2CCCC2)c1,1,-8%,20%,1%,12%,47
CCc1ccc(NC(=O)C(C)OC(=O)CC(NC(C)=O)c2ccccc2)cc1 (stereo not given),33*,?,10%,0%,?,29
CCN(CC)S(=O)(=O)c1csc(C(=O)NC2CCCCC2)c1,-2,4%,.,-2%,-17%,18
O=C(Nc1ccc(N2CCCCC2)cc1)c1cncc(Br)c1,28,-10%,.,.,173%,141*
CSc1nsc(NC(=O)OCc2ccc(Cl)cc2)n1,11,-91%,231%,?,-1%,12
SMILES,Cycloheximide cs,NS1 function inh,Pf growth 96h,FBPA Giardia inh,Pf growth 48h,Shiga inhibitor
CCN1c2ccccc2NC2C1C(C(C)=O)C(=O)N2c1ccc(Cl)cc1 (stereo not given),-1,0%,-102%,?,13µM*,-9
COc1ccccc1CN(Cc1nc2ccccc2c(=O)[nH]1)C(=O)Nc1cccc(C)c1,19*,-58%,9.3µM*,-19%,.,44*
CC(Oc1ccc(Br)cc1)c1nc2c3ccccc3nc(=S)n2[nH]1 (stereo not given),18,.,?,16%,1.5µM*,-7
Cc1ccc(N(Cc2ccccc2)C(=O)c2cc(S(=O)(=O)N3CCOCC3)ccc2N2CCCC2)cc1,.,.,?,.,2.6µM*,.
CC(C)(C)c1csc(N/N=C/c2ccc(O)cc2)n1,47*,16%,?,-22%,19%,91*
O=C(Oc1cccc(NC(=O)c2ccccc2Cl)c1)c1ccc([N+](=O)[O-])cc1,22,-52%,?,-2%,66%,32
O=C(CSc1nc2ccc(Nc3nc(N4CCOCC4)nc(N4CCOCC4)n3)cc2s1)Nc1ccccc1Cl,10,12%,2.6µM*,9%,12µM*,13
Cc1ccc(S(=O)(=O)N2CCN(C(=O)N(C)C)CC2)cc1,1,-3%,?,2%,6%,-22
CCCNS(=O)(=O)c1ccc(CCC(=O)Nc2cc(Cl)ccc2Oc2ccccc2)cc1,-2,4%,-4%,1%,13µM*,9
CCNc1ncc2nc(-c3cc(F)cc(F)c3)c(=O)n(Cc3ccc(F)cc3)c2n1,.,.,.,-3%,.,.
Cc1nc2ccccc2n(CC(=O)Nc2cc(Cl)cc(Cl)c2)c1=O,-3,-4%,13%,6%,?,-6
COC(=O)[C@@H]1C[C@H]1[C@@H](NC(=O)c1ccc(Br)cc1)c1ccccc1,.,.,.,9%,.,.
O=[N+]([O-])c1ccccc1/C=C/C=N/Nc1ccc(S(=O)(=O)Nc2ccc(Cl)cc2)cc1[N+](=O)[O-],10,.,-7%,-5%,12µM*,29
c1ccc(-c2nnc(-c3ccco3)n2-c2ccccc2)cc1,-1,-13%,35%,2%,-15%,-4
CC(C)NC(=O)c1ccc(COc2cc(Cl)ccc2Cl)o1,9,-37%,15%,6%,?,14
O=C1[C@@H]2Cc3c([nH]c4ccccc34)C(c3cccc(Br)c3)N2C(=O)CN1C1CCN(Cc2ccccc2)CC1 (stereo not given in full),18*,9%,?,1%,1.5µM*,17
O=P(O)(O)CCP(=O)(O)O,.,-1%,.,.,.,.
CN(C)c1nc(N)nc(Nc2ccccc2C#N)n1,-1,?,13µM*,0%,-5%,9
O=Cc1ccc(Cl)c(Cl)c1,.,.,41%,.,9%,.
O=S(=O)(O)c1cc(O)c2c(O)c(N=Nc3cccc4ccccc34)c(S(=O)(=O)O)cc2c1,.,0%,.,.,.,.
CCOc1cccc(OCCOCCN2CCCC2)c1,-3,-5%,1%,-9%,3%,-1
CCCCOc1ccc(NC(=O)Nc2nnc(C)s2)cc1,10,8%,0%,2%,29%,28
Cc1ccc(C2=NC3(CCCC3)NC2=S)cc1,22*,-1%,-9%,2%,29%,91
COc1ccc(CNC(=O)c2cc(-c3cccc(OC)c3)on2)cc1,.,-10%,.,.,.,.
Cc1occc1C(=O)NNC(=O)c1ccc(S(=O)(=O)N(C)C)cc1,.,.,-8%,.,1%,.

# Source: PubChem BioAssay
